Experimental findings from PubChem BioAssay (EPA / NIEHS) are described below.

A short description of test [1]: ATG_AP_2_CIS: Attagene CIS-FACTORIAL HepG2 Assay for human Activator Protein 2 (AP-2) (AID 2282932). Conditions: HepG2 AP-2 cis-reporter, Attagene transcription factor profiling; actives raise or lower the signal. Put shortly:
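Assay in transfected HepG2 with promoter-regulated reporters, 24 h incubation after dosing. Signal is reporter mRNA fluorescence (RT-PCR, capillary electrophoresis), analysed for both increases and decreases relative to DMSO controls.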

Test [2] deals with Transcription factor E2F1 (Homo sapiens) (UniProt Q01094). As to the kind of experiment: ATG_E2F_CIS: Attagene CIS-FACTORIAL HepG2 Assay for human E2F Transcription Factor 1 (AID 2282935). Conditions: HepG2 Attagene cis-reporter, E2F reporter RNA transcripts; actives raise or lower the signal. Put shortly: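 In this cis-factorial format, endogenous factor activity drives transfected reporters in HepG2; transcripts collected at 24 h are quantified by fluorescence after RT-PCR and capillary separation.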
Chain of Transcription factor E2F1 (Homo sapiens) (Q01094 whole entry, looked up): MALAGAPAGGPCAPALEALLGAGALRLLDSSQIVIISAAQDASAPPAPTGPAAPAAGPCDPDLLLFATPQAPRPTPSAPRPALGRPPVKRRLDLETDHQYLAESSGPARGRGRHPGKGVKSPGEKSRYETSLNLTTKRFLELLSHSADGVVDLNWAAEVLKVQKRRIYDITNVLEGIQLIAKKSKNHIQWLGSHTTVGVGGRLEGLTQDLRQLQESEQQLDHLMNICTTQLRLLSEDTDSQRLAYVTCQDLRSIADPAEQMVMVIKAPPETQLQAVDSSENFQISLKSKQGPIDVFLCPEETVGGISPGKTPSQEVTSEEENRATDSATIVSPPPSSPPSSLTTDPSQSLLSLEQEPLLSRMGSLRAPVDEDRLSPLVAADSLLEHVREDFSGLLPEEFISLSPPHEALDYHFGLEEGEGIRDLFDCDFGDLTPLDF

Test [3] can be described thus: ATG_M_61_CIS: Attagene CIS-FACTORIAL HepG2 Assay for M61 Transcription Factor (Internal Marker) (AID 2282937). As to conditions: HepG2 Attagene CIS-FACTORIAL M61 internal marker reporter; actives raise or lower the signal. Put shortly:
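Readout is reporter mRNA by RT-PCR, fluorescent primer extension and capillary electrophoresis, with gain or loss fitted relative to DMSO. Transfected HepG2 cells carrying endogenous-TF-driven cis reporters were exposed to chemicals for 24 hours.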

Test [4] is described as follows: ATG_EGR_CIS: Attagene CIS-FACTORIAL HepG2 Assay for human Early Growth Response 1 (EGR1) (AID 2282938). As to conditions: HepG2 Attagene CIS-FACTORIAL EGR reporter mRNA; actives raise or lower the signal. Put shortly:
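After 24 h compound exposure, RNA from reporter-transfected HepG2 cells was reverse-transcribed, PCR-amplified, fluorescently labelled and resolved by capillary electrophoresis. EGR1 reporter transcript changes, up or down, were fitted against DMSO, reflecting endogenous transcription-factor activity.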

The nature of test [5]: ATG_Ets_CIS: Attagene CIS-FACTORIAL HepG2 Assay for human Erythroblast Transformation Specific (ETS) (AID 2282941). As to conditions: HepG2 ETS cis-reporter transcription, actives raise or lower the signal. Put shortly:
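Endogenous transcription factor activity read as reporter mRNA via RT-PCR and capillary electrophoresis, with gain or loss fitted bidirectionally against DMSO. Human HepG2 liver cells, transiently transfected CIS reporter constructs, 24 h exposure.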

The target in test [6] is Hepatocyte nuclear factor 3-beta (Homo sapiens) (UniProt Q9Y261). Nature of the test: ATG_FoxA2_CIS: Attagene CIS-FACTORIAL HepG2 Assay for human Forkhead box A2 (FOXA2) (AID 2282942). Conditions: HepG2 cis-reporter transcription factor activity, 24 h; actives raise or lower the signal. Put shortly:
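Endogenous transcription factor activity is captured via cis-element-driven reporter transcripts in transfected HepG2. Total RNA taken at 24 h post-dosing; labelled RT-PCR products resolved by capillary electrophoresis. Gain or loss fitted versus DMSO.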

Test [7] can be described thus: ATG_FoxO_CIS: Attagene CIS-FACTORIAL HepG2 Assay for human Forkhead box O (FoxO) (AID 2282943). As to conditions: HepG2 Attagene cis-reporter, FoxO element, mRNA; actives raise or lower the signal. Put shortly: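 24 h chemical exposure, HepG2 with transient cis-MRTU transfection. RNA extraction, oligo(dT) RT, reporter-specific PCR, primer-extension labelling, HpaI digestion, CE fragment analysis; bidirectional fit, DMSO baseline.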

Test [8] concerns the target Hypoxia-inducible factor 1-alpha (Homo sapiens) (UniProt Q16665). As to the kind of experiment: ATG_HIF1a_CIS: Attagene CIS-FACTORIAL HepG2 Assay for human Hypoxia Inducible Factor 1 (HIF1A) (AID 2282951). Conditions: HepG2 Attagene cis-factorial HIF1a reporter transcription; actives raise or lower the signal. Put shortly: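 Activity is fitted in both directions relative to DMSO. Reporter transcripts are read by RT-PCR, fluorescent primer extension and capillary electrophoresis after 24 h chemical treatment. The cells are HepG2 carrying transiently transfected cis-element-driven reporter units responding to endogenous factors.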

Test [9] in a line: ATG_RORE_CIS: Attagene CIS-FACTORIAL HepG2 Assay for human RAR-related Orphan Receptor Element (RORE) (AID 2282959). As to conditions: HepG2 Attagene cis-factorial RORE reporter, mRNA; actives raise or lower the signal. Put shortly:
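RORE reporter transcripts reflecting endogenous factor activity were read after 24 h compound exposure of transfected HepG2 cells, using reverse transcription, PCR, fluorescent labelling and capillary electrophoresis sizing. Gain or loss fitted against DMSO.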

The nature of test [10]: ATG_TGFb_CIS: Attagene CIS-FACTORIAL HepG2 Assay for human Transforming Growth Factor (TGF) (AID 2282967). Conditions: HepG2 Attagene CIS TGFb reporter, mRNA transcription; actives raise or lower the signal. Put shortly: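 HepG2 cells transiently transfected with cis-promoter-driven multiplexed reporter units; 24 h compound exposure. Reporter mRNA measured by RT-PCR, 6-FAM labeling, HpaI digestion and capillary electrophoresis; bidirectional fit versus DMSO baseline.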

A short description of test [11]: ATG_VDRE_CIS: Attagene CIS-FACTORIAL HepG2 Assay for human Vitamin D Receptor Element (VDRE) (AID 2282968). As to conditions: HepG2 VDRE cis-reporter transcription, actives raise or lower the signal. Put shortly:
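Transfected HepG2 reporter cells, chemical treatment 24 h. RNA isolated, cDNA amplified with reporter-specific primers, products analysed by capillary electrophoresis. Endpoint fitted in both directions versus DMSO.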

The target of test [12] is X-box-binding protein 1 (Homo sapiens) (UniProt P17861). As to the kind of experiment: ATG_Xbp1_CIS: Attagene CIS-FACTORIAL HepG2 Assay for human X-box Binding Protein 1 (XBP1) (AID 2282972). As to conditions: HepG2 XBP1 cis-element reporter, Attagene multiplex; actives raise or lower the signal. Put shortly: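 Reporter transcripts were quantified by RT-PCR with fluorescent primer extension and capillary electrophoresis after 24 h chemical exposure. Cells: transiently transfected HepG2 carrying cis-regulated reporter constructs; data fitted bidirectionally relative to DMSO.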
Chain of X-box-binding protein 1 (Homo sapiens) (P17861 whole entry, looked up): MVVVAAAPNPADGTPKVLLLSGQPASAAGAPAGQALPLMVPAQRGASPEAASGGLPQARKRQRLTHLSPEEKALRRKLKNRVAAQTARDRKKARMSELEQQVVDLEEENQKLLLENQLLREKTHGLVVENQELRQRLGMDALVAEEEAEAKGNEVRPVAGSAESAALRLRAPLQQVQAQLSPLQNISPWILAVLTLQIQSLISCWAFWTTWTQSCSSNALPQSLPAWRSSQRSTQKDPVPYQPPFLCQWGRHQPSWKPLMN

In test [13] the target is Transcriptional activator Myb (Homo sapiens) (UniProt P10242). As to the kind of experiment: ATG_Myb_CIS: Attagene CIS-FACTORIAL HepG2 Assay for human Myeloblastosis (Myb) Proto-Oncogene Transcription Factor (AID 2282986). Conditions: HepG2 Attagene CIS-FACTORIAL Myb reporter transcription; actives raise or lower the signal. Put shortly: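 Reporter mRNA is quantified by RT-PCR and capillary electrophoresis 24 h after dosing HepG2 cells transfected with cis-regulated reporter units, which track endogenous transcription factor activity. Gain and loss of signal are fitted versus DMSO baseline.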
Chain of Transcriptional activator Myb (Homo sapiens) (P10242 whole entry, looked up): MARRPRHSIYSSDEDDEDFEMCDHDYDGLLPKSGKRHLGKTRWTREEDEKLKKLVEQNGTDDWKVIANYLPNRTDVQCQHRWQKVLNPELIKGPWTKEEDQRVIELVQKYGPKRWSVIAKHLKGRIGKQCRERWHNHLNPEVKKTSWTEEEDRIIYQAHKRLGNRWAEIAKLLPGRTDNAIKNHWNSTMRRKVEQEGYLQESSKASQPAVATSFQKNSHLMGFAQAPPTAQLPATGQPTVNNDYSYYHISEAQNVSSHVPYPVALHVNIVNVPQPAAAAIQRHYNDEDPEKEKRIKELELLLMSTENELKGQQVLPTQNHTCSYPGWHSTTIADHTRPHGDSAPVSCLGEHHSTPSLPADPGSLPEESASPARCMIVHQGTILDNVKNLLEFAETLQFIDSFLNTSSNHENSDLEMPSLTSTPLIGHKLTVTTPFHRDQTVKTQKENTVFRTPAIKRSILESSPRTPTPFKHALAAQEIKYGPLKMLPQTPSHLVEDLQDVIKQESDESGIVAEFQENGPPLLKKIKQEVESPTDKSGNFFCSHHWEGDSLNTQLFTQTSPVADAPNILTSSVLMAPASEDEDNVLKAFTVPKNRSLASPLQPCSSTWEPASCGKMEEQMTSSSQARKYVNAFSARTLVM

In test [14] the target is Nuclear respiratory factor 1 (Homo sapiens) (UniProt Q16656). As to the kind of experiment: ATG_NRF1_CIS: Attagene CIS-FACTORIAL HepG2 Assay for human Nuclear Respiratory Factor 1 (NRF1) Orphan Gene (AID 2282987). Conditions: HepG2 NRF1 cis-element reporter, Attagene multiplex; actives raise or lower the signal. Put shortly:
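Endogenous NRF1-driven reporter transcription in transfected HepG2 cells after 24 h treatment. Readout: RT-PCR products, 6-FAM labelled and resolved by capillary electrophoresis; changes fitted both directions relative to DMSO.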

Test [15] can be described thus: ATG_NFI_CIS: Attagene CIS-FACTORIAL HepG2 Assay for human Nuclear Factor I (NFI) (AID 2282989). Conditions: HepG2 cis-regulatory reporter, NFI response element transcription; actives raise or lower the signal. Put shortly: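 HepG2 cells transiently transfected with cis-element-driven multiplexed reporter transcription units, dosed for 24 h. Reporter mRNA quantified by RT-PCR, fluorescent labelling, HpaI digestion and capillary electrophoresis; bidirectional fit versus DMSO baseline.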

Test [16] deals with Myc proto-oncogene protein (Homo sapiens) (UniProt P01106). As to the kind of experiment: ATG_Myc_CIS: Attagene CIS-FACTORIAL HepG2 Assay for human Myelocytomatosis (Myc) Proto-Oncogene Transcription Factor (AID 2282990). Conditions: HepG2, Attagene cis-reporter transcription factor activity; actives raise or lower the signal. Put shortly: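 DMSO-normalised, bidirectionally fitted reporter mRNA signal. HepG2 cells transfected with cis reporter constructs, treated 24 h; transcripts detected by RT-PCR, 6-FAM primer extension and CE.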
Chain of Myc proto-oncogene protein (Homo sapiens) (P01106 whole entry, looked up): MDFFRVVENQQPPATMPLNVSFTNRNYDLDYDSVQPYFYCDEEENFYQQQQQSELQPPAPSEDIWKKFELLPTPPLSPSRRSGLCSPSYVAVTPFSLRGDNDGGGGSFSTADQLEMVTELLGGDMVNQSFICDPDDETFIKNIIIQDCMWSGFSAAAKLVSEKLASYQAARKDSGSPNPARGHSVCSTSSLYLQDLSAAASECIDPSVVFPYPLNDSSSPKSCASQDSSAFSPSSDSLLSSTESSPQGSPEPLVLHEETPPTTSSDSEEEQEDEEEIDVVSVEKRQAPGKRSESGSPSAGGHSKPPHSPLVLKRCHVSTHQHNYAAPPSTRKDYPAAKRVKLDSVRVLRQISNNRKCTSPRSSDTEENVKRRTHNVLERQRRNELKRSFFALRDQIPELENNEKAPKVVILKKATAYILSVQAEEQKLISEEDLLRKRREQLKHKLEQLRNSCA

For test [17], the target named is Cellular tumor antigen p53 (Homo sapiens) (UniProt P04637). Nature of the test: ATG_p53_CIS: Attagene CIS-FACTORIAL HepG2 Assay for human p53 Transcription Factor (AID 2282994). As to conditions: HepG2 p53 cis-element reporter, Attagene mRNA; actives raise or lower the signal. Put shortly:
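Endogenous p53 activity read in transiently transfected HepG2 from a cis-element-driven reporter transcript after 24 h exposure. RNA reverse-transcribed, PCR-amplified, fluorescently labelled and sized by capillary electrophoresis; gain or loss fitted against DMSO baseline.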

A short description of test [18]: ATG_XTT_Cytotoxicity: Cytotoxicity Assessment in the Attagene TRANS-FACTORIAL HepG2 Assay (AID 2283584; active = hit-call score of the fitted dose curve at least 0.9, where 1 is the maximum). Put shortly: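 24 h chemical exposure of reporter-transfected HepG2; XTT signal loss vs DMSO indicates cytotoxicity.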
The target in test [19] is Cellular tumor antigen p53 (Homo sapiens) (UniProt P04637). Nature of the test: TOX21_p53_BLA_p2_ratio: Tox21 HCT-116 p53 Agonism Beta-lactamase Assay, Ratio, Phase 2 (AID 2283592; active = hit-call score of the fitted dose curve at least 0.9, where 1 is the maximum). Put shortly:
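DMSO-normalized, positive-direction endpoint derived from the 460 nm/530 nm FRET ratio in HCT116 p53 beta-lactamase reporter cells exposed 16 h at 37C and loaded with CCF4-AM for 2 h.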

Test [20] has as its target Nuclear receptor subfamily 1 group I member 2 (Homo sapiens) (UniProt O75469). As to the kind of experiment: ATG_PXR_TRANS: Attagene TRANS-FACTORIAL HepG2 Assay for human Pregnane X Receptor (PXR) (AID 2283008; active = hit-call score of the fitted dose curve at least 0.9, where 1 is the maximum). Put shortly:
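Transactivation by exogenous PXR–GAL4 fusion measured as reporter transcript induction after 24 h compound treatment of transfected human HepG2 cells. Read-out via RT-PCR and capillary electrophoresis of labelled fragments, fitted upward relative to DMSO.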

Inconclusive results are not listed. Active and inactive are the calls of the source. The calls were made as follows, unless noted: active = hit-call score of the fitted dose curve at least 0.9, where 1 is the maximum; inactive = score below 0.9.

Chain of Nuclear respiratory factor 1 (Homo sapiens) (Q16656 whole entry, looked up): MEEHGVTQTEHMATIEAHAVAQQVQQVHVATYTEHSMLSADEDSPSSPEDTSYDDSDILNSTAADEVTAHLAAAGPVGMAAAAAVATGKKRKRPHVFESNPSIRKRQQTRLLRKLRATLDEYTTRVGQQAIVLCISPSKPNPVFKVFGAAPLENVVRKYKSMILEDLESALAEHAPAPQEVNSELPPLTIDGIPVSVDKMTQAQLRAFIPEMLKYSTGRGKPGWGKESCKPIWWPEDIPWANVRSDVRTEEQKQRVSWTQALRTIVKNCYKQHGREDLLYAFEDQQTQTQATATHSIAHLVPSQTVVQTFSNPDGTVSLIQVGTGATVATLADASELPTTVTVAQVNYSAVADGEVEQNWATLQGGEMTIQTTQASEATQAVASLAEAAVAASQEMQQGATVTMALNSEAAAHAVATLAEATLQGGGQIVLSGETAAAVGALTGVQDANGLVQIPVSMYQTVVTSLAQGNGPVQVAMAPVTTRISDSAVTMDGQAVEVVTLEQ
Chain of Nuclear receptor subfamily 1 group I member 2 (Homo sapiens) (O75469 whole entry, looked up, the tested form may be a part): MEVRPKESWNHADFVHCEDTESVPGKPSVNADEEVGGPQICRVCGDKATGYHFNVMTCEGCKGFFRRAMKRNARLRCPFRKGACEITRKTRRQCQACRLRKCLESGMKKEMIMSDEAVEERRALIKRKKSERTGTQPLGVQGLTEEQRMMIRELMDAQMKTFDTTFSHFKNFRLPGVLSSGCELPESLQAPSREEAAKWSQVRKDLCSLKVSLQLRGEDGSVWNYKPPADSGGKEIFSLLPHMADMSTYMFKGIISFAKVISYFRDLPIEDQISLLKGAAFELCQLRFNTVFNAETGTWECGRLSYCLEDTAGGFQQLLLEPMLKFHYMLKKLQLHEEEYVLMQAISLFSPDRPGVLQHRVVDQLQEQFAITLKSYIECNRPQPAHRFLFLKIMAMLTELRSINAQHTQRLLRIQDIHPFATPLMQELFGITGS
Chain of Hypoxia-inducible factor 1-alpha (Homo sapiens) (Q16665 whole entry, looked up): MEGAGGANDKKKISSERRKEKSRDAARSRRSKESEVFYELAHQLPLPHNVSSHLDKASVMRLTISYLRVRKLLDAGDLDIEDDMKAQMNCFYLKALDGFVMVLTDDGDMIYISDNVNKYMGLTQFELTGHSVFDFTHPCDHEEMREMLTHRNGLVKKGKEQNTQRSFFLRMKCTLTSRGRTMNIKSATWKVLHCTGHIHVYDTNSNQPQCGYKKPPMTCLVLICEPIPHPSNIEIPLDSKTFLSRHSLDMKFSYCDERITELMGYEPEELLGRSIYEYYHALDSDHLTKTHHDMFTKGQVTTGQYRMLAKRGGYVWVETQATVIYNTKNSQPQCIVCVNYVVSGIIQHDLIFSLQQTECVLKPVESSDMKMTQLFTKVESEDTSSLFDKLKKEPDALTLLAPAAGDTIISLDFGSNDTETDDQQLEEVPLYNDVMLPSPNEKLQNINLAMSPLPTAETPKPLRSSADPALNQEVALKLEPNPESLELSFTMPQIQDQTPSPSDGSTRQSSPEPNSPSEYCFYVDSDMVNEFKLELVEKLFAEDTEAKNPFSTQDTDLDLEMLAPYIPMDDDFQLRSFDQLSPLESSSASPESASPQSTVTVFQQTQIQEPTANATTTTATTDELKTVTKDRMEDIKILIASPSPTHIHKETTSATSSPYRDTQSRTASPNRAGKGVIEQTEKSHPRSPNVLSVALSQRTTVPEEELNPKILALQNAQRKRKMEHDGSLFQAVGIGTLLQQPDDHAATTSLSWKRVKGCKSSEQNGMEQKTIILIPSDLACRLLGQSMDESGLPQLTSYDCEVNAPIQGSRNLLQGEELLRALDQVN
Chain of Hepatocyte nuclear factor 3-beta (Homo sapiens) (Q9Y261 whole entry, looked up): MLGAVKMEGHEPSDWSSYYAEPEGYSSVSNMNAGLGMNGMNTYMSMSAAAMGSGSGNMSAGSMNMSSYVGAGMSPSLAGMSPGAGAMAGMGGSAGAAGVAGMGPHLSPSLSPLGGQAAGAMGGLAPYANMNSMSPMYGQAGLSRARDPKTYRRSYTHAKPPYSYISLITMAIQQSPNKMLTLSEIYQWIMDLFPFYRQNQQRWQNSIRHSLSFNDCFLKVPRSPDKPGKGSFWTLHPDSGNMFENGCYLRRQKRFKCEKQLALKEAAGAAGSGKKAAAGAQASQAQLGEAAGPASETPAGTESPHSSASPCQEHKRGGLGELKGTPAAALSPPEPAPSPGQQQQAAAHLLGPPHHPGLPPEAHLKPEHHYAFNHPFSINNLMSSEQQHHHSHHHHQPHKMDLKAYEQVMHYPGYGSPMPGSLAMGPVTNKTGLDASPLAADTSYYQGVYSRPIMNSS
Chain of Cellular tumor antigen p53 (Homo sapiens) (P04637 whole entry, looked up): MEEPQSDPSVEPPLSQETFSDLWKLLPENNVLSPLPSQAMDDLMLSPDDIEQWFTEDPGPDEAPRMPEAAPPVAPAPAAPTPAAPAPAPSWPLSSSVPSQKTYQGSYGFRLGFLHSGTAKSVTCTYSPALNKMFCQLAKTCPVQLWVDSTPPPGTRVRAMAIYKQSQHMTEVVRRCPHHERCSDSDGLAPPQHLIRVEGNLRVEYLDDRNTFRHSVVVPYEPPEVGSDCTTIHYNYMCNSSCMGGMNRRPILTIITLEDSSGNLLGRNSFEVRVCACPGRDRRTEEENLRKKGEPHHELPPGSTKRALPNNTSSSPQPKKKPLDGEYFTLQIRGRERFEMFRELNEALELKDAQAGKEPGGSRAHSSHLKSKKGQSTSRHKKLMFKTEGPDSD

As for `CCC(C)NC(N)=O` (configuration not stated), the compound was classed as inactive in test [1], in test [2], in [3], in [4], in test [5] and in test [6]. In addition, the compound was called inactive in [7], in test [8], in [9], in test [10], in test [11] and in test [12]. For the same compound, the compound was called inactive in test [13], in test [14], in [15], in test [16], in test [17] and in test [18]. Further, the result in test [19] was inactive.
Regarding `C=C(C)C(=O)OCCCCCC`, the outcome in test [1], in test [2], in test [3], in test [5], in test [6] and in test [7] was inactive. For the same compound, the result in test [8], in [10], in test [11], in test [12], in test [13] and in test [14] was inactive. The call in test [15], in test [16], in test [17], in test [18] and in test [19] was inactive.
For `C=C(C)C(=O)OCC1CCCO1` (configuration not stated), the result in [1], in [2], in test [3], in test [4], in test [5] and in [6] was inactive. Besides, the call in test [7], in [8], in test [9], in [10], in test [11] and in [12] was inactive. The compound was classed as inactive in [13], in test [14], in test [15], in test [17] and in test [20].
As to `CN1CCCC1`, the compound was classed as inactive in test [1], in [3], in [4], in test [5], in test [6] and in [7]. The compound was classed as inactive in test [8], in test [9], in test [10], in [11], in test [12] and in test [13]. Also, the result in [14], in [15], in test [16], in test [17], in [20] and in [18] was inactive. The outcome in test [19] was inactive.
`CCCCCCC1CCCC(=O)O1` (configuration not stated): the call in [1], in test [2], in test [5], in [6], in [7] and in test [8] was inactive. For the same compound, the compound was classed as inactive in [10], in [11], in test [12], in test [13], in test [14] and in test [15]. Besides, the compound was called inactive in test [16], in [17], in test [20], in test [18] and in test [19]. In addition, the concentration at half-maximal activity (AC50) (in general, the concentration giving half of the maximal activity seen) in test [9] is 19.8 µM (active).
Consider `CC=CC(=O)O`, for which the call in [1], in test [2], in test [3], in [4], in test [6] and in test [7] was inactive. In addition, the compound was called inactive in [9], in test [10], in [11], in test [12], in test [13] and in test [14]. The compound was called inactive in test [15], in [16], in test [20] and in test [18]. Besides, the AC50 in test [8] is 56 µM (active).
For the compound `Cc1cc(O)cc(C)c1Cl`, the result in test [1], in test [2], in test [3], in test [4], in [6] and in test [9] was inactive. The compound was classed as inactive in [10], in test [12], in test [13], in test [14], in test [15] and in test [16]. Also, the compound was classed as inactive in test [20] and in test [18]. For the same compound, the AC50 in test [8] was 48.4 µM (active).
`CCc1cc(C(N)=S)ccn1`: the compound was called inactive in test [1], in test [3], in [6], in [7], in test [9] and in test [10]. Moreover, the compound was called inactive in test [11], in [12], in test [13], in [14], in [15] and in test [16]. For the same compound, the call in [17], in [18] and in test [19] was inactive.
